Consider ten molecules from PubChem BioAssay (Tox21).

The nature of assay [1]: qHTS assay to identify small molecule agonists of the sonic hedgehog signaling (Shh) pathway (AID 1259368).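 Note: NIH/3T3-derived 3T3Gli1-Luc cells carrying a stable Gli1-driven firefly luciferase reporter; series mostly up to about 92 µM; nearly all actives have a fitted effect of over 15% in size.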 In a few lines:
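A Gli1 transcriptional response element controlled firefly luciferase in 3T3Gli1-Luc cells. Compounds and a positive control were added 4 hr after plating, and cells were incubated a further 24 hr at 37 C before luminescence detection.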
In general terms: In qHTS, concentration-response curves come from the screen itself.

The nature of assay [2]: qHTS assay to identify small molecule antagonists of the sonic hedgehog signaling (Shh) pathway (AID 1259369). Note: nearly all actives have a fitted effect of over 45% in size. An outline of the steps: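 For antagonist detection, the reporter line received test compounds together with conditioned medium, incubated 24hr at 37 C, 5% CO2, then luminescence was recorded following 30min room-temperature luciferase reagent incubation.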
Assay [3] in a line: qHTS assay to identify small molecule agonists of the estrogen receptor beta (ER-beta) signaling pathway - cell viability counter screen (AID 1259380; active = well fitted curve in the direction sought with a large enough effect in the repeat runs; an effect the other way counts as inactive or inconclusive; note: nearly all actives have a fitted effect of over 30% in size). In a few lines:
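CellTiter-Glo read, 30 min RT, same wells as bla assay; cells ER-beta-UAS-bla HEK293T; 16 hr compound, 37C; medium 2% charcoal-stripped FBS.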

A short description of assay [4]: qHTS assay to identify small molecule antagonists of the estrogen receptor beta (ER-beta) signaling pathway - cell viability counter screen (AID 1259382; active = well fitted curve in the direction sought with a large enough effect in the repeat runs; an effect the other way counts as inactive or inconclusive; note: nearly all actives have a fitted effect of over 55% in size; note: potency is the fitted concentration of half-maximal effect). In a few lines:
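In this multiplexed counter screen, cells were seeded at 2,000 per well in medium with 2% charcoal-stripped FBS and incubated 6 hr before compound and 1nM final E2 were added. Sixteen hours later, ATP-based luminescence reported viability.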

Assay [5] is described as follows: qHTS assay to identify small molecule agonists of the estrogen receptor alpha (ER-alpha) signaling pathway in the presence of an antagonist - cell viability counter screen (AID 1259386; active = well fitted curve in the direction sought with a large enough effect in the repeat runs; an effect the other way counts as inactive or inconclusive;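 note: series mostly up to about 92 µM; cells exposed to compounds for 22 h at 37 °C before the viability read; nearly all actives have a fitted effect of over 30% in size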). In a few lines:
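Viability counter screen using VM7Luc4E2 (full-length ER-alpha, four ERE-luciferase). The cells were treated with compounds alongside ICI-182,780 10.0nM for 22hr, and live-cell protease fluorescence was quantified with CellTiter-Fluor.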

Assay [6] addresses Progesterone receptor (Homo sapiens) (UniProt P06401). Kind of assay: qHTS assay to identify small molecule agonists of the progesterone receptor (PR) signaling pathway (AID 1346784). Note: nearly all actives have a fitted effect of over 30% in size. Note: potency is the fitted concentration of half-maximal effect. In a few lines:
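HEK 293T PR-UAS-bla reporter cells, 2% charcoal-stripped FBS; 6 hr settle at 37C/5% CO2, compound (DMSO) 16 hr, LiveBLAzer B/G FRET substrate 2 hr RT, fluorescence intensity read.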

The target is the same in assay [7]. The assay can be described thus: qHTS assay to identify small molecule antagonists of the progesterone receptor (PR) signaling pathway (AID 1346795; active = well fitted inhibition curve with a large enough effect in the signal ratio in the repeat runs, not every such curve was filed as active; the % refers to the signal ratio). In a few lines: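 Beta-lactamase reporter, HEK293T PR-UAS-bla line; 2% charcoal-stripped FBS; 6 hr pre-incubation, 37C/5% CO2. Compound + R5020 1 nM final, 16 hr. LiveBLAzer B/G FRET substrate, 2 hr RT; fluorescence intensity read.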

The nature of assay [8]: qHTS assay to identify small molecule antagonists of the progesterone receptor (PR) signaling pathway - cell viability counter screen (AID 1346798; active = well fitted curve in the direction sought with a large enough effect in the repeat runs; an effect the other way counts as inactive or inconclusive; note: series mostly up to about 92 µM; nearly all actives have a fitted effect of over 50% in size). An outline of the steps:
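Luminescence readout (CellTiter-Glo, 30 min, RT) of viability in PR-UAS-bla HEK293T cells exposed to compound and R5020 agonist for 16 hr at 37C, 5% CO2; run in the same wells as the beta-lactamase reporter read.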

The nature of assay [9]: qHTS assay to identify small molecule agonists of the progesterone receptor (PR) signaling pathway - cell viability counter screen (AID 1346799). Note: nearly all actives have a fitted effect of over 45% in size. An outline of the steps:
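HEK293T PR-UAS-bla, 3,000 cells/well, 2% charcoal-stripped FBS; 6 h settle, compound 16 h at 37C/5% CO2; LiveBLAzer 2 h RT, then CellTiter-Glo 30 min RT, luminescence read.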

A short description of assay [10]: qHTS assay to identify small molecule antagonists of the TGF-beta/Smad signaling pathway - cell viability counter screen (AID 1346824; active = well fitted curve in the direction sought with a large enough effect in the repeat runs; an effect the other way counts as inactive or inconclusive; note: nearly all actives have a fitted effect of over 50% in size). An outline of the steps: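 SBE-bla HEK 293T cells were plated overnight at 37 C, then given compounds in DMSO plus TGF-beta1 (added as 0.25 ng/mL solution) for 5 hr. After the bla read, CellTiter-Glo was added to the same wells and luminescence read after 30 min at room temperature.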

Assay [11] in a line: qHTS assay to identify small molecule agonists of the TGF-beta/Smad signaling pathway (AID 1346859; active = well fitted activation curve with a large enough effect in the signal ratio in the repeat runs, not every such curve was filed as active; the % refers to the signal ratio; note: series mostly up to about 77 µM). In a few lines: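 Read-out: fluorescence at 460 and 530 nm (405 nm excitation) after a 2 hr room-temperature incubation with beta-lactamase FRET substrate. SBE-bla HEK 293T cells had been treated with test compounds for 5 hr at 37 C.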
In assay [12] the target is Thyrotropin-releasing hormone receptor (Homo sapiens) (UniProt P34981). Kind of assay: qHTS assay to identify small molecule antagonists of the thyrotropin-releasing hormone receptor (TRHR) signaling pathway (AID 1346877; active = well fitted inhibition curve with a large enough effect in the repeat runs, not every such curve was filed as active; note: series mostly up to about 51 µM). In a few lines:
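Following an 18 h incubation at 37 °C and a 2 h calcium dye load, TRHR-HEK293 cells were exposed to compound (5 min, room temperature) and challenged with TRH, 1 nM final.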

In assay [13] the target is Estrogen receptor (Homo sapiens) (UniProt P03372). Kind of assay: qHTS assay to identify small molecule agonists of the estrogen receptor alpha (ER-alpha) signaling pathway in the presence of an antagonist (AID 1259383). Note: top concentration of the series differs between compounds; nearly all actives have a fitted effect of over 15% in size. In a few lines:
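Stably transfected VM7Luc4E2 reporter cells, kept 5 days in charcoal-stripped serum, received ICI-182,780 at 10.0nM final before compound addition. Following 22hr incubation at 37C and 5% CO2, luciferase signal was read by luminescence.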

Assay [14] in a line: qHTS assay to identify small molecule agonists or antagonists of the thyroid stimulating hormone receptor (TSHR) signaling pathway - wild type cell line counter screen (AID 1259384). In a few lines: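 Wild-type HEK293 cells were plated 18 h at 37 C/5% CO2, pin-dosed with compound plus Ro20-1724 medium, held 30 min at room temperature, then given cAMP-d2 and anti-cAMP-cryptate; fluorescence was read after 1 h. Fifteen concentrations, triplicate.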

The target of assay [15] is Thyrotropin receptor (Homo sapiens) (UniProt P16473). Kind of assay: qHTS assay to identify small molecule antagonists of the thyroid stimulating hormone receptor (TSHR) signaling pathway (AID 1259385). Note: nearly all actives have a fitted effect of over 20% in size. An outline of the steps:
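TSHR-HEK293 cells were plated and held 18 h at 37C/5% CO2, then given compound plus Ro20-1724 and stimulated with TSH at 1.5 ng/mL final. After 30 min at room temperature, cAMP was detected with cAMP-d2/anti-cAMP-cryptate (1 h) by fluorescence.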

Assay [16] in a line: qHTS assay to identify small molecule agonists of the TGF-beta/Smad signaling pathway - cell viability counter screen (AID 1346829; active = well fitted curve in the direction sought with a large enough effect in the repeat runs; an effect the other way counts as inactive or inconclusive; note: top concentration of the series differs between compounds; nearly all actives have a fitted effect of over 45% in size). In a few lines: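 Compound-treated SBE-bla HEK 293T cells (5 hr, 37 C) were assessed for viability with CellTiter-Glo in parallel with the reporter read.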
A short description of assay [17]: qHTS assay to identify small molecule agonists of the androgen receptor (AR) signaling pathway in the presence of an antagonist - cell viability counter screen (AID 1259379; active = well fitted curve in the direction sought with a large enough effect in the repeat runs; an effect the other way counts as inactive or inconclusive;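 note: MDA-kb2 human breast cancer cells carrying an MMTV luciferase reporter; series mostly up to about 92 µM; nearly all actives have a fitted effect of over 25% in size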). In a few lines: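 Seed MDA-kb2 at 3,000 cells/well; incubate 5 hr, 37C, 0% CO2. Add nilutamide to 3.0uM final, then pin compounds at 15 concentrations. Incubate 16 hr. Add CellTiter-Fluor at 15 hr, read fluorescence after 1 hr.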

In assay [18] the target is Androgen receptor (Homo sapiens) (UniProt P10275). Kind of assay: qHTS assay to identify small molecule agonists of the androgen receptor (AR) signaling pathway in the presence of an antagonist (AID 1259381). Note: nearly all actives have a fitted effect of over 15% in size. An outline of the steps:
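Test compounds at 15 concentrations were incubated for 16hr with MDA-kb2 reporter cells in presence of 3.0uM nilutamide (final). Signal: ONE-Glo luciferase luminescence.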

Unmarked numbers belong to inactive results. Results filed as inconclusive are left out. Active and inactive are the calls of the source. Unless noted, calls come from the whole dose curve.

Sequence of Thyrotropin-releasing hormone receptor (Homo sapiens) (P34981 whole entry, looked up): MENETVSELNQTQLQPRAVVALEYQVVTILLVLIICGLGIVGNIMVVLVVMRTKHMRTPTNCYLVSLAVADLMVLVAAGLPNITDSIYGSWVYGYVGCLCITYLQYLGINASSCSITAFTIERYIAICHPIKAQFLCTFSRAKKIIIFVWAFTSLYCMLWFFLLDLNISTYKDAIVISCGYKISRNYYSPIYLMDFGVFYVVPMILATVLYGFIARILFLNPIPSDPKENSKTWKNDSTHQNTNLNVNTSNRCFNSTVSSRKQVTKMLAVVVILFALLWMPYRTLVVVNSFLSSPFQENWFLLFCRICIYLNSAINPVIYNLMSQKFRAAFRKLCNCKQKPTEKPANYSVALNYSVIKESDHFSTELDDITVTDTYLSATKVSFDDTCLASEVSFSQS
Sequence of Estrogen receptor (Homo sapiens) (P03372 whole entry, looked up): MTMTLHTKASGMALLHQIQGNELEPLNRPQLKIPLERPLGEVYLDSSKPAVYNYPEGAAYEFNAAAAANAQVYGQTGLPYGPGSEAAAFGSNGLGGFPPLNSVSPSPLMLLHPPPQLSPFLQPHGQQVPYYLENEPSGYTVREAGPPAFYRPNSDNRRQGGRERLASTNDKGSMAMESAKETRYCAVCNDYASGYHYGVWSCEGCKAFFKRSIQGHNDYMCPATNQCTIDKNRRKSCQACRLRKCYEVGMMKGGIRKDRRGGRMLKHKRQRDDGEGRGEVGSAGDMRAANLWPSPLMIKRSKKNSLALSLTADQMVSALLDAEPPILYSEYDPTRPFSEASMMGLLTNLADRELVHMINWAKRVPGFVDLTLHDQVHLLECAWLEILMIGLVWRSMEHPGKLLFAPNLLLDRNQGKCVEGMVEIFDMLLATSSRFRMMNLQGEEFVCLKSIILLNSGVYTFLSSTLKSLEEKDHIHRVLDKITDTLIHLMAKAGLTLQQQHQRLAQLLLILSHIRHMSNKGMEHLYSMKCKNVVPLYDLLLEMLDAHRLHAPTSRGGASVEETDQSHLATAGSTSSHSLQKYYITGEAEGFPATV
Sequence of Thyrotropin receptor (Homo sapiens) (P16473 whole entry, looked up): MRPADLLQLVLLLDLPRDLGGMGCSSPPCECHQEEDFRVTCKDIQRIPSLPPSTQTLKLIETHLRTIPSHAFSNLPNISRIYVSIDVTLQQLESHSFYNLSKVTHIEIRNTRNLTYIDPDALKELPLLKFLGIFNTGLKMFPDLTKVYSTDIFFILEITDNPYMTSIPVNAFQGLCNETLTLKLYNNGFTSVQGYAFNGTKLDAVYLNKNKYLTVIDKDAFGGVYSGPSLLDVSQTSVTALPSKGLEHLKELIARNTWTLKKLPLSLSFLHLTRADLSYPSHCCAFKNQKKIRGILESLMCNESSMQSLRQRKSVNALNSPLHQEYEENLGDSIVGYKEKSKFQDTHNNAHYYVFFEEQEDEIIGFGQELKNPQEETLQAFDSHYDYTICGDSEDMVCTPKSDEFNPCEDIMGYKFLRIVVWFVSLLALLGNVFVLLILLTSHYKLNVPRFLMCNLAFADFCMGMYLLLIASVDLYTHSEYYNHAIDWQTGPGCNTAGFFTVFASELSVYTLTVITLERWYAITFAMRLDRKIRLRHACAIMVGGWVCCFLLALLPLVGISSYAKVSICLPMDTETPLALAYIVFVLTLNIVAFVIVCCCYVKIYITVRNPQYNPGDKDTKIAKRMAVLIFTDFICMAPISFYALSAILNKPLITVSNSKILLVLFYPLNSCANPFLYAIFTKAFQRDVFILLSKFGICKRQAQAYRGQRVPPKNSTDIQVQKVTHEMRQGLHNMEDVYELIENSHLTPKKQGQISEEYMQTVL
Sequence of Progesterone receptor (Homo sapiens) (P06401 whole entry, looked up): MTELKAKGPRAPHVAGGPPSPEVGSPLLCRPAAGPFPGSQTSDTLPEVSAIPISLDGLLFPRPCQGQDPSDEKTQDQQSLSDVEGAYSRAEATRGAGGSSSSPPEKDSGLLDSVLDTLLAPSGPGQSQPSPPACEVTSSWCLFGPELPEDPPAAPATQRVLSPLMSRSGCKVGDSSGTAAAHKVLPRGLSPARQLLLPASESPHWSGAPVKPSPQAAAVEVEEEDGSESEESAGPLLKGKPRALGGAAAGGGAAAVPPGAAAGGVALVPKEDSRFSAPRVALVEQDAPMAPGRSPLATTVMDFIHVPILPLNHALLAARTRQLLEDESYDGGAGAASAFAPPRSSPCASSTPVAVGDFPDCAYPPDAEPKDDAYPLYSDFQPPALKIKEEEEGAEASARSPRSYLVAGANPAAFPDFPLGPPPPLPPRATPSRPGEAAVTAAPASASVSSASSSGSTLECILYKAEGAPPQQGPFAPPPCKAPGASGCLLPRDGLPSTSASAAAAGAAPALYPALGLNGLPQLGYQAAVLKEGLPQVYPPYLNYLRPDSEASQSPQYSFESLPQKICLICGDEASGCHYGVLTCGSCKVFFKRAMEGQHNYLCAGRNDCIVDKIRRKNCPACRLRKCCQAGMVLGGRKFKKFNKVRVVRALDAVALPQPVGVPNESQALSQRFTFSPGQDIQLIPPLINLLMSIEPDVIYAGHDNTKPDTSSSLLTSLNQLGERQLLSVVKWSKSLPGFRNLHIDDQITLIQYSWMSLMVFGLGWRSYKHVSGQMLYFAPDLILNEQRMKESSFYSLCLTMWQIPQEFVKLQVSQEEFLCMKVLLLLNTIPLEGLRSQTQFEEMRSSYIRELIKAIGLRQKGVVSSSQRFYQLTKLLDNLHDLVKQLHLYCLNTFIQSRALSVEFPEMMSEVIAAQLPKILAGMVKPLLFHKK
Sequence of Androgen receptor (Homo sapiens) (P10275 whole entry, looked up): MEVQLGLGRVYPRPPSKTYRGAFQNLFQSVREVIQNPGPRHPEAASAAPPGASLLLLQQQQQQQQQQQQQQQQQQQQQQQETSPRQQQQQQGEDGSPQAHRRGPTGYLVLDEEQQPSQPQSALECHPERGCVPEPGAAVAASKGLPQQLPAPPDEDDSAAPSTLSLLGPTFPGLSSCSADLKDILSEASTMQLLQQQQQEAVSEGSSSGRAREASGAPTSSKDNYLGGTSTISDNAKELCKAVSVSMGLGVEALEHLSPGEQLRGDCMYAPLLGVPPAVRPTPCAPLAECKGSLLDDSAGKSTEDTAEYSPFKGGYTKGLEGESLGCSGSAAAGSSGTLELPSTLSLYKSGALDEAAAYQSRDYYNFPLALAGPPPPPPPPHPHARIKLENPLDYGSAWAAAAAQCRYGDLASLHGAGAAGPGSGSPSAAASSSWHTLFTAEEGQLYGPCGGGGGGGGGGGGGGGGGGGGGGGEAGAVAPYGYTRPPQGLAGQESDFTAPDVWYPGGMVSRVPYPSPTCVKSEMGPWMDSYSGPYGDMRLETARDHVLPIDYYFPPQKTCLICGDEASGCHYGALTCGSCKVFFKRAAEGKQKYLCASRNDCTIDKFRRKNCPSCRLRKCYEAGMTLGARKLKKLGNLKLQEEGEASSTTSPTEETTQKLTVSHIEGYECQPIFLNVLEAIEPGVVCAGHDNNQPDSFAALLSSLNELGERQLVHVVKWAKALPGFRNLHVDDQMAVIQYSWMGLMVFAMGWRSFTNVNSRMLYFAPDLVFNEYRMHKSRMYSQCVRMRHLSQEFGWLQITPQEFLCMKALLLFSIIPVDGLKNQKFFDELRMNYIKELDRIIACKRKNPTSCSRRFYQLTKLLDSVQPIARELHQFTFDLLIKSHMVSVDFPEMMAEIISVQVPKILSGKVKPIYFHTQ

On to `C1C2OC2C2C1C1CC2C2OC12` (stereo unspecified), for which the Potency entry in [1], in assay [2], in [3], in assay [4], in [6] and in assay [7] was “inactive” throughout. Besides, the Potency entry in assay [8] and in assay [9] was “inactive” throughout. The outcome in assay [5], in assay [10], in [11] and in [12] was inactive.

With `NCCNC(=O)c1ccc(Cl)cn1`, the Potency result in assay [1], in assay [2], in assay [3], in assay [4], in assay [13] and in [15] was “inactive” in each case. Besides, the Potency entry in [6], in assay [7], in [8] and in [9] was “inactive” throughout. Also, the molecule was called inactive in assay [14], in assay [5], in assay [10], in assay [16], in assay [11] and in assay [12].

On to `CC(C)N1C(=O)c2ccccc2C1=O`, for which the Potency entry in assay [1], in assay [2], in [3], in assay [4], in assay [13] and in [15] was “inactive” each time. For the same molecule, the Potency entry in [6], in [7] and in assay [8] was “inactive” each time. Also, the molecule was classed as inactive in assay [14], in [5], in assay [16] and in [11].

With `CCCC(C)C(=O)O` (stereo unspecified), the Potency entry in assay [1], in [2], in assay [17], in [13], in [15] and in [6] was “inactive” in each case. The Potency result in assay [7] is “inactive”. Also, in [4], the Potency is 37 µM (active). Also, the call in assay [14], in [5], in assay [11] and in assay [12] was inactive.

Turning to `CO`, the Potency entry in [1], in assay [2], in [17], in assay [3], in assay [4] and in assay [15] was “inactive” throughout. Further, the Potency result in [6], in assay [7], in assay [8] and in assay [9] was “inactive” in each case. The molecule was classed as inactive in assay [14], in assay [5], in assay [16], in assay [11] and in assay [12].

As for `CCN1CCCC1CNC(=O)c1cc(S(N)(=O)=O)ccc1OC` (stereo unspecified), the Potency entry in assay [1], in assay [2], in assay [17], in [18], in assay [15] and in assay [6] was “inactive” each time. The result in [14], in assay [5], in assay [11] and in assay [12] was inactive.

On to `CC(C)CCOC(=O)CC(C)C`, for which the Potency result in assay [1], in assay [2], in assay [17], in assay [3], in [4] and in assay [13] was “inactive” in each case. Further, the Potency result in [6], in assay [7], in assay [8] and in [9] was “inactive” throughout. Besides, the result in assay [5], in assay [16], in [11] and in assay [12] was inactive.

Regarding `O=C1C(CCS(=O)c2ccccc2)C(=O)N(c2ccccc2)N1c1ccccc1` (stereo unspecified), the Potency entry in assay [1], in assay [2], in [17], in assay [3], in assay [4] and in assay [13] was “inactive” each time. Moreover, the Potency result in assay [7] and in assay [8] was “inactive” throughout. Further, the result in [5], in assay [11] and in [12] was inactive.

On to `CCC(=O)c1cccc(Cl)c1`, for which the Potency entry in [1], in assay [2], in assay [17], in [3], in assay [4] and in assay [15] was “inactive” each time. The Potency entry in [7] and in assay [8] was “inactive” throughout. For the same molecule, the outcome in [14], in assay [5], in assay [10], in assay [16], in [11] and in assay [12] was inactive. Moreover, in assay [6], the Potency was 1.97 µM (active).

Consider `Cc1ccc(Nc2ccc(O)c3c2C(=O)c2ccccc2C3=O)cc1`, for which the Potency result in assay [1], in assay [2], in assay [3], in assay [4], in assay [13] and in assay [6] was “inactive” in each case. Further, the Potency entry in assay [7] and in assay [8] was “inactive” each time. Moreover, the result in assay [5], in [10], in assay [16], in assay [11] and in assay [12] was inactive.
